Compounds with a hit are over-represented: about 3.1% of the library has one in this group of screens.
Tau fibril ThT: qHTS for Inhibitors of Tau Fibril Formation, Thioflavin T Binding. Microtubule-associated protein tau (Homo sapiens), P10636. recombinant tau K18 P301L, heparin-induced fibrillization, ThT fluorescence. Potency, µM (top dose mostly 57.4 µM), for the others: at the top dose activity, negative = inhibition, most hits filed as inhibitors. hit rate 2.1% among 270,000; note: nearly all actives have a fitted effect of over 55% in size
Target sequence (P10636 561-689 P618L limits assumed): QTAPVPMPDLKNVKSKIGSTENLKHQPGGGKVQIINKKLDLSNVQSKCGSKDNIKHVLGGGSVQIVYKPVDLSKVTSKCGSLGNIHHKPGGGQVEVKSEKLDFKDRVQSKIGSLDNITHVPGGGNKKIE
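Recombinant human tau K18 fragment […] carrying P301L, 15 uM unlabeled plus 0.24 uM Alexa 594-labeled, was fibrillized with 20 uM heparin in 100 mM sodium acetate pH 7 for 6 hr at 37 C; 30 uM ThT fluorescence read after 1 hr.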
Tau FP inhib: qHTS for Inhibitors of Tau Fibril Formation, Fluorescence Polarization; Microtubule-associated protein tau (Homo sapiens), P10636; K18 P301L tau heparin fibrillization, Alexa594 FP, 6 h; Potency, µM (series often up to 57.7 µM), inactives show at the highest dose activity, negative = inhibition, usual class: inhibitors; hit rate 0.39% among 280,000; AID 1468, 2008; note: nearly all actives have a fitted effect of over 55% in size
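Recombinant K18 P301L […], labeled with Alexa 594 at 0.24 uM over 15 uM unlabeled; heparin inducer 20 uM final; 37 C, 6 hr; FP endpoint.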
Tau fluor counter: Counterscreen qHTS for Inhibitors of Tau Fibril Formation, Fluorescence Polarization. tau K18 P301L (four-repeat tau fragment) Alexa594 fluorescence, heparin fibrillization. Potency, µM (titrated, usually from 57.7 µM), inactives show top-dose activity change, negative = decrease. hit rate 0.93% among 280,000. AID 1463, 2008; note: nearly all actives have a fitted effect of over 55% in size
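Human K18 P301L tau (15 uM unlabeled plus 0.24 uM Alexa 594-labeled, final) in 100 mM sodium acetate pH 7 was mixed with compound and 20 uM heparin and incubated 6 hr at 37 C.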
TRb SRC2 PPI: qHTS for Inhibitors of the Interaction of Thyroid Hormone Receptor and Steroid Receptor Coregulator 2; Thyroid hormone receptor beta (Homo sapiens), P10828; TRbeta-SRC2 peptide binding, fluorescence polarization; receptor liganded with 1 µM T3; Potency, µM (highest dose often 106 µM), for inactives: at the top dose activity change, negative = inhibition, actives largely listed as inhibitors; hit rate 0.065% among 280,000; AID 1469, 2008;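 note: plate controls were bound peptide for no effect and peptide without receptor for full effect; nearly all actives have a fitted effect of over 50% in size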
Target sequence (P10828 whole entry, looked up): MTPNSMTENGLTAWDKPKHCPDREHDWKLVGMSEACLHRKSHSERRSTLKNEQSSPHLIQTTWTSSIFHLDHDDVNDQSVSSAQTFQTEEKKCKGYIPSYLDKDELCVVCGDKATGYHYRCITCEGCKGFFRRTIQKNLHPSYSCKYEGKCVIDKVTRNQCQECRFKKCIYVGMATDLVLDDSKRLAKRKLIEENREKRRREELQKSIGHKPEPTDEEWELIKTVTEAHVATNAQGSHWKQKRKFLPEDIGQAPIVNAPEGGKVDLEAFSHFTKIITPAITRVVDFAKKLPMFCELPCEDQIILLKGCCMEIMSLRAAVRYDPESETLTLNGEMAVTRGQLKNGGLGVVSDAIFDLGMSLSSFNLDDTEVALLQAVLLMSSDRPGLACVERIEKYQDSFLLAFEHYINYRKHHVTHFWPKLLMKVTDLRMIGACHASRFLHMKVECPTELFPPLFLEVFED
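Read-out is fluorescence polarization (555 nm excitation, 632 nm emission) of a Texas Red SRC2 coactivator peptide; loss of signal reflects blocked binding to human TRb ligand-binding domain in the presence of 1 uM T3.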
TR SRC2 fluor cs: Total Fluorescence Counterscreen for Inhibitors of the Interaction of Thyroid Hormone Receptor and Steroid Receptor Coregulator 2; TRb/SRC2 Texas Red total fluorescence interference; Potency, µM (titrated, usually from 106 µM), inactives show top-dose fluorescence change, negative = quenching; hit rate 0.29% among 280,000; active = well fitted curve in either direction with a large enough effect; inconclusive = small, poorly fitted or top-dose-only effect
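Human TRb ligand-binding domain at 0.6 uM with 20 nM Texas Red SRC2 peptide in Tris buffer containing 1 uM T3 and 5% DMSO, incubated with compound 5 h at ambient temperature. Total fluorescence (555/632 nm) calculated as parallel + 2 × perpendicular.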
Active calls of the source: *; ? = inconclusive; · = no result shown; [ ] = another dose, or the depositor's remark. Unless noted, calls come from the whole dose curve; as a rule, active = well fitted curve in the direction sought with a large enough effect; inconclusive = small, poorly fitted or top-dose-only effect, or another doubt; inactive = no such curve, though single readings can be large; an effect the other way counts as inactive or inconclusive. Unless noted, % is set by controls: 0 for no effect and ±100 for the full control effect; potency is the fitted concentration of half-maximal effect.

SMILES | Tau fibril ThT | Tau FP inhib | Tau fluor counter | TRb SRC2 PPI | TR SRC2 fluor cs
O=C(Nc1sc2c(c1C(=O)NCC1CCCO1)CCC2)c1cc(=O)c2ccccc2o1 (stereo not given) | ? | 1% | -10% | 6% | 1%
CCN1C(=O)C2(C(C#N)=C(N)Oc3c2c(C)nn3-c2ccccc2)c2ccccc21 (stereo not given) | 16µM* | ? | ? | -7% | -5%
COc1cc(NC(=O)Nc2cccc(Cl)c2)c(OC)cc1NC(=O)CN1CCCCC1 | ? | ? | 8.9µM*[quencher] | -4% | -6%
N[C@@H](Cc1cc(-c2ccc(Cl)cc2Cl)cc(CP(=O)(O)O)c1O)C(=O)O | 11% | -3% | 7% | 3% | -5%
CCOC(=O)c1ccc(N2CSC3=C(C#N)C(c4cccs4)CC(=O)N3C2)cc1 (stereo not given) | ? | ? | -15% | 1% | 0%
CCn1c(O)c(/C=N/N=C2CCCC2)c2ccc(C3=NNC(=O)CC3)cc21 | ? | -11% | -14% | 4% | -4%
Cc1c(O)ccc(/C(Cc2ccc3ccccc3n2)=N\N)c1O | 7.1µM* | 9% | 11µM*[quencher] | -4% | -2%
CC(=O)Nc1ccc(S(=O)(=O)Nc2cc(-c3cn4ccccc4n3)ccc2C)cc1 | -8% | -5% | ? | -7% | -1%
Cc1ccccc1OCC(=O)Nc1ccc(-c2nc3cc(Cl)cc(Cl)c3o2)cc1 | ? | 3% | -4% | -1% | -12%
O=C(COc1ccccc1)Nc1cccc2nsnc12 | -12% | 0% | -5% | -13% | -1%
Cc1nnsc1C(=O)N/N=C/c1ccc2ccccc2c1O | 3.2µM* | ? | -20% | 1% | -1%
CN(C)C1=NC(=O)/C(=C\c2ccccc2)S1 | -2% | -4% | 0% | 1% | -1%
COC(=O)c1ccc2nc(C)cc(Nc3ccc(N(C)C)cc3)c2c1 | ? | -2% | ? | 4% | -5%
COc1ccccc1Nc1nc(-c2ccccc2)c(CC(=O)O)s1 | -19% | 9% | -17% | 1% | -2%
CC(C)N=c1scc(-c2cccs2)n1/N=C/c1ccc(O)c(O)c1O | 16µM* | ? | 20µM*[quencher] | 4% | 0%
Cc1ccc2nc(SCC(=O)Nc3ccc4c(c3)CCC4)[nH]c2c1 | ? | 2% | 6% | 0% | -1%
O=[N+]([O-])c1cc(/C=N\Nc2nccs2)ccc1O | 13µM* | ? | 14µM*[quencher] | ? | 25µM*[quencher]
Cc1[nH]c2ccccc2c1/C=N/NC(=S)NCc1ccccc1 | ? | -8% | 13µM*[quencher] | 6% | -6%
COc1ccc(OC)c(-n2c3c(cc(-c4nc(-c5ccc(Cl)cc5)cs4)c2=O)C(=O)CC(C)(C)C3)c1 | 0% | 6% | -20% | -6% | 3%
Cc1cc(NC(=O)Nc2ccc(N(C)C)cc2)c2cc(F)cc(F)c2n1 | ? | -6% | 7.9µM*[quencher] | -10% | -14%
COc1ccc(Cl)cc1NC(=O)C1CCN(c2ncnc3c2nc2n3CCCCC2)CC1 | -9% | 7% | -11% | -6% | 3%
Cc1ccc(/C=C2\SC(=S)N(CC3CCCO3)C2=O)o1 (stereo not given) | 16µM* | ? | -24% | 5% | 9%
O=C1C[C@H](c2ccc(-c3ccccc3)cc2)N1S(=O)(=O)c1ccccc1[N+](=O)[O-] | · | · | · | -1% | -2%
O=C(NCC(c1cccnc1)N1CCc2ccccc2C1)C(=O)Nc1ccccc1 (stereo not given) | 1.6µM* | 10% | -26% | -2% | -22%
O=C1/C(=C\c2ccco2)SC(=S)N1C1CCS(=O)(=O)C1 (stereo not given) | 25µM* | ? | ? | 10% | -9%
SMILES | Tau fibril ThT | Tau FP inhib | Tau fluor counter | TRb SRC2 PPI | TR SRC2 fluor cs
O=C(c1ccc(Cl)cc1)[C@@H]1[C@@H]2C(=O)N(c3ccc(Cl)cc3)C(=O)[C@@H]2C2c3ccccc3C=NN21 (stereo not given in full) | -2% | -4% | -2% | 1% | 2%
O=c1oc2ccccc2cc1-c1cn2cc(Cc3ccc(Br)cc3)sc2n1 | -3% | -4% | -6% | 5% | ?
COc1ccccc1CNC(=O)CCc1c(C)nn(-c2ccc(N3CCCC3)nn2)c1C | -7% | 2% | -2% | 1% | -2%
CN(C)c1ccc(N2CN=C3SCC(=O)N3C2)cc1 | 5µM* | 13µM* | ? | 16µM* | ?
COc1cccc(Oc2cn[nH]c2-c2ccc(O)cc2O)c1 | -9% | ? | ? | 6% | -1%
O=C(COc1ccccc1Cl)Nc1nnc(S(=O)(=O)N2CCCC2)s1 | ? | -1% | ? | -3% | -1%
NS(=O)(=O)c1ccc(-c2ccc(/C=N/NC(=O)c3ccc([N+](=O)[O-])cc3)o2)cc1 | ? | 3% | -22% | 2% | -3%
CC(C)N(Cc1ccccc1)C(=O)c1nc(-c2ccc(Cl)cc2)n2c1CCCCC2 | -2% | -7% | 2% | -12% | 14µM*[quencher]
CCCCC(=O)N/N=C/c1ccc(-c2ccc([N+](=O)[O-])cc2)o1 | 4.5µM* | 9% | ? | -5% | -3%
CC1CC(C)CN(C(=O)c2ccc3c(c2NCCO)C(=O)c2ccccc2C3=O)C1 (stereo not given) | 18µM* | 10% | ? | 6% | 17%
CCOC(=O)c1c(C)oc2c1c(C=NCCO)c(O)c1ccccc12 | 13µM* | -5% | ? | 7% | 0%
N#CC1=C(N)NC(SCc2ccc(F)cc2)=C(C#N)C12CCCCC2 | -8% | ? | 18µM*[quencher] | -4% | -2%
COn1c2c(c3c4nonc4ccc31)CCCC2 | 14µM* | ? | ? | ? | -3%
Cc1ccc(OCC(=O)c2cc(C)c(C)cc2C)c([N+](=O)[O-])n1 | 16µM* | ? | ? | -20% | 2%
CC1CCCN(C(=S)Nc2ccc(F)cc2)C1 (stereo not given) | 6% | 3% | 7% | -7% | -1%
O=C(O)c1c(Cl)c(Cl)c(Cl)c(Cl)c1-c1c2cc(I)c(=O)c(I)c-2oc2c(I)c(O)c(I)cc12 | 3.2µM* | -130% | 1.6µM*[fluorescent] | 5µM* | 2.8µM*[fluorescent]
COC(=O)c1ccc(NS(=O)(=O)c2ccc3[nH]c4c(c3c2)CCCCC4)cc1 | -1% | ? | 4µM*[quencher] | -7% | ?
COc1ccc(OC)c(CNC(=O)Cc2ccc(NC(=O)N3CCSc4ncccc43)cc2)c1 | 4% | -14% | -2% | 4% | -2%
FC(F)(F)c1cccc(NC(=S)Nc2ccc(Cl)c(Cl)c2)c1 | ? | 22µM* | 18µM*[quencher] | 9% | -5%

Assay outcomes deposited in PubChem by National Center for Advancing Translational Sciences (NCATS).
